ATXN2 expr inh: inhibitors of ATXN2 expression; HEK-293 ATXN2-luciferase reporter, luminescence, 24 h; Potency, µM (doses to about 57 µM), usual class: inhibitors; 0.72% of 360,000 active; AID 1745845; further: nearly all actives have a fitted effect of over 55% in size
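qHTS (up to 57 uM final) was run with 24 h compound exposure of reporter cells at 37 °C. Each well was multiplexed: SteadyGlo luminescence measured ATXN2-luciferase expression after a fluorogenic Gly-Phe-AFC viability readout (25 uM final).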
KB-V1 cytotox: KB-V1 MDR subline cytotoxicity; KB-V1 MDR cells viability, CellTiter-Glo, 72 h; Potency, µM (top dose mostly 46.1 µM), most hits filed as cytotoxic; 3.4% of 400,000 active; AID 1347076; further: nearly all actives have a fitted effect of over 60% in size
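In this primary screen, KB-V1 cells overexpressing P-gp are incubated with library compounds (lowest to highest concentration) for 72 h at 37 degrees C before a luminescent ATP viability read.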
TGFb SMAD3 inh: inhibitors of TGF-b signaling | HepG2 CAGA-GFP TGF-b/SMAD3 reporter, GFP fluorescence, 18 h; TGF-beta stimulated, 500 pg/mL final | Potency, µM (doses to about 46.1 µM), hits mostly inhibitors | 1.2% of 410,000 active; further: nearly all actives have a fitted effect of over 65% in size
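GFP signal (ex488/em500-530) from TGF-beta-stimulated HEPG2 CAGA-GFP cells, 500 pg/mL final, 18 h at 37 degrees C in DMEM plus 1% FBS, normalized to unstimulated and DMSO-stimulated controls.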
KB-3-1 cytotox: KB-3-1 parental cell cytotoxicity; AID 1347075; 1.4% of 400,000 active; Potency, µM (doses to about 46.1 µM), usual class: cytotoxic; KB-3-1 viability, CellTiter-Glo ATP luminescence, 72 h; further: nearly all actives have a fitted effect of over 60% in size
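KB-3-1 cells, DMEM (no phenol red) + 10% FBS; compound by pin transfer, 72 h, 37 °C. Readout: CellTiter-Glo luminescence after 10 min. Data normalized, curve-fitted.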
S2 tox: cell viability loss in ATXN counter-screen. 0.49% of 400,000 active. S2 cells (HEK-293 line with an ATXN2-luciferase reporter) viability, CellTiter-Fluor protease fluorescence, 24 h. Potency, µM (top dose mostly 56.7 µM), actives largely listed as cytotoxic; further: nearly all actives have a fitted effect of over 40% in size
HepG2 viability: kills HepG2 cells in TGF-b inhibitor counter-screen; Potency, µM (series often up to 46.1 µM), usual class: cytotoxic; HepG2 CAGA-GFP viability, ATP luminescence, 18 h; 0.76% of 410,000 active; AID 588856
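HepG2 CAGA-GFP cells (1000/well, DMEM with 1% FBS) received compound, then TGF-beta at 500 pg/mL final, and were incubated 18 hours at 37 degrees C. Viability was read by CellTiter-Glo luminescence. Media-only wells were set as complete cell-killing and DMSO as no toxicity.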
Large screens that a line does not name were inactive; ! = a repeat was not active. This is a sample that favours compounds with a hit; in the whole collection about 5.9% have one here. The call rests on the fitted dose curve; in most records, active means well fitted curve in the direction sought with a large enough effect; inconclusive means small, poorly fitted or top-dose-only effect, or another doubt; inactive means no such curve, though single readings can be large; an effect the other way counts as inactive or inconclusive.

Cc1cc(C)n2nc(SCC(=O)N3CCN(c4ccccc4)CC3)nc2n1	KB-V1 cytotox 12µM, S2 tox inconclusive
Cc1ccc(C(C)n2cc(C(=O)NCc3cccnc3)nn2)cc1 (stereo not given)	KB-V1 cytotox 14.6µM
CCOC(=O)C1(C)CCCN1C(=O)c1cccc2ccccc12 (stereo not given)	none
CCOc1ccccc1C(=O)N1CC(=O)Nc2ccc(C)cc2C1c1ccccc1 (stereo not given)	none
CC(=NO)c1ccc2c(c1)Cc1cc([N+](=O)[O-])ccc1-2	KB-V1 cytotox 7.3µM, TGFb SMAD3 inh inconclusive, KB-3-1 cytotox 15µM
COc1cccc(CC(=O)NCC2Cc3cc(Cl)cc(-c4ncccn4)c3O2)c1 (stereo not given)	none (no result: ATXN2 expr inh, KB-V1 cytotox, TGFb SMAD3 inh, KB-3-1 cytotox, HepG2 viability)
COc1ccc(C2Nc3ccccc3C(=O)N2c2ccc(F)cc2)cc1CSc1ccccn1 (stereo not given)	none
C=CCN(CC=C)S(=O)(=O)c1ccc(NC(=S)NC(=O)c2ccco2)cc1	KB-V1 cytotox 13µM, KB-3-1 cytotox inconclusive
COc1ccc(C(=O)N2CCN(S(=O)(=O)c3ccc(C)cc3)CC2)cc1S(=O)(=O)N1CCOCC1	none (no result: ATXN2 expr inh)
O=C(O)CCCCCCCCc1cn(Cc2ccc(C(=O)c3ccccc3)cc2)nn1	KB-V1 cytotox 9.2µM!, TGFb SMAD3 inh 7.9µM, KB-3-1 cytotox 4.6µM!
COc1cc(=O)n2c(c1C(=O)NCc1ccco1)CCN(Cc1c(F)cccc1F)CC2	none (no result: ATXN2 expr inh, KB-V1 cytotox, TGFb SMAD3 inh, KB-3-1 cytotox, HepG2 viability)
COc1cccc(Nc2nc(C(N)CC(C)C)cs2)n1 (stereo not given)	TGFb SMAD3 inh 11µM, S2 tox inconclusive
Cn1cc(C(=O)c2ccc(Cl)cc2)cc1-c1nc2ccccc2n1C	ATXN2 expr inh inconclusive, KB-V1 cytotox 13µM, S2 tox inconclusive
COc1ccc(NC(=O)c2cnc(SC)nc2)cc1	KB-V1 cytotox inconclusive, KB-3-1 cytotox 16.4µM (no result: ATXN2 expr inh)
CCOC(=O)c1cnc(NCc2ccccc2OC)c2ccccc12	none (no result: ATXN2 expr inh, KB-V1 cytotox, KB-3-1 cytotox, S2 tox)
O=C(Nc1ccc2c(c1)OCCO2)c1cccc(S(=O)(=O)N2CCCCC2)c1	KB-V1 cytotox 16.4µM, TGFb SMAD3 inh inconclusive
COc1cccc(-c2cc3nc(NCc4ccc(C)cc4C)n(C)c(=O)c3s2)c1	KB-V1 cytotox inconclusive, KB-3-1 cytotox inconclusive
CC1C(=O)C(C)C(c2cc(Br)ccc2O)NC1c1cc(Br)ccc1O (stereo not given)	ATXN2 expr inh inconclusive, KB-V1 cytotox inconclusive, TGFb SMAD3 inh 16µM, KB-3-1 cytotox inconclusive, S2 tox inconclusive
CN(C)c1cccc(C(=O)Nc2nc3ccccc3[nH]2)c1	ATXN2 expr inh inconclusive, KB-V1 cytotox inconclusive, KB-3-1 cytotox inconclusive
C1=C/C(=C2/C=Cc3ccccc32)c2ccccc2N1	KB-V1 cytotox 2.3µM, TGFb SMAD3 inh inconclusive, KB-3-1 cytotox 4.6µM (no result: ATXN2 expr inh, S2 tox)
COc1ccc(C)cc1NC(=O)c1ccc2c(c1)CCN2S(=O)(=O)c1ccc(Cl)cc1	TGFb SMAD3 inh inconclusive
CCc1ccc2nc(NC(=O)c3cc(C)on3)sc2c1	KB-V1 cytotox 8.2µM, KB-3-1 cytotox 7.31µM
CC(=O)Nc1cccc(NC(=O)/C=C/c2ccc(S(=O)(=O)N3CCOCC3)cc2)c1	none
CCOc1ccc(NC(=O)CC2C(=O)N(c3ccc(OC)cc3)C(=O)N2CCc2cccs2)cc1 (stereo not given)	KB-V1 cytotox 18µM
O=C(CCC(=O)Nc1ccc(Cl)cc1Cl)N/N=C/c1ccc([N+](=O)[O-])o1	ATXN2 expr inh inconclusive, KB-V1 cytotox inconclusive, TGFb SMAD3 inh 11µM, KB-3-1 cytotox inconclusive, S2 tox inconclusive, HepG2 viability 16µM
CCOC(=O)N1CCN([N+]([O-])=NOc2cc(O/N=[N+](\[O-])N(C)C)c([N+](=O)[O-])cc2[N+](=O)[O-])CC1	none (no result: ATXN2 expr inh, KB-V1 cytotox, KB-3-1 cytotox, S2 tox)
Cc1ccc2c(CNC3CCCC3)c(C(=O)O)n(Cc3ccc(F)cc3)c2c1	TGFb SMAD3 inh inconclusive
Cc1ccnc(NS(=O)(=O)c2ccc(NC(=O)c3ccc([N+](=O)[O-])s3)cc2)n1	ATXN2 expr inh inconclusive, TGFb SMAD3 inh inconclusive, KB-3-1 cytotox 15µM, HepG2 viability 11µM
Cc1ccccc1OCc1nc2ccc(S(=O)(=O)N3CCOCC3)cc2[nH]1	KB-V1 cytotox 21µM, TGFb SMAD3 inh inconclusive
Cc1cc(C)cc(Cn2cc(CN3CC(N4CCN(Cc5ccccc5F)CC4)CS3(=O)=O)nn2)c1 (stereo not given)	KB-3-1 cytotox inconclusive (no result: TGFb SMAD3 inh, HepG2 viability)
CCOC(=O)N1CCC(N2CCN(S(=O)(=O)c3ccc([N+](=O)[O-])cc3)CC2)CC1	KB-3-1 cytotox inconclusive
CCOC(=O)c1ccc(-c2c(-c3cc(OC)c(OC)c(OC)c3)noc2C)cc1F	KB-V1 cytotox 11.6µM, TGFb SMAD3 inh 11.2µM, KB-3-1 cytotox 1.64µM!, S2 tox inconclusive
Cc1[nH]c2ccccc2c1C(c1ccccn1)N1CCCC1 (stereo not given)	none
CCCCN1/C(=C/c2cccc[n+]2C)Sc2cc(NC(C)=O)ccc21	none (no result: ATXN2 expr inh)
COc1ccc(C2c3c(-c4ccccc4)n[nH]c3C(=O)N2c2ccc(C(=O)O)cc2)cc1 (stereo not given)	none
COc1cc(C2C(C(=O)Nc3ccc(C)cc3C)=C(C)Nc3nc(SCc4ccccc4)nn32)cc(OC)c1OC (stereo not given)	none
Cc1ccc(CN(Cc2cc3cc4c(cc3[nH]c2=O)OCCO4)Cc2nnnn2Cc2ccco2)cc1	ATXN2 expr inh inconclusive, KB-V1 cytotox 14.6µM, S2 tox inconclusive
COCCNC(=O)Cn1c(=O)n(-c2ccc(C)c(C)c2)c(=O)c2c3c(sc21)CCCCC3	none
CC(C)CC(=O)Nc1nc2nc(-c3ccccc3)cc(=O)n2[nH]1	KB-V1 cytotox inconclusive
Cc1ccc2cc(CN(Cc3nnnn3C3CCCC3)C3CCCCC3)c(=O)[nH]c2c1C	none

Assay outcomes (PubChem)
